# High-throughput results deposited in PubChem BioAssay by several laboratories.
# Bim-Bfl-1 = inhibitors of Bim binding to Bfl-1, primary screen, biochemical, multiplexed, bead-based flow cytometry. Bim-Bfl-1 binding inhibition. hit rate 0.12% among 190,000. inhibition, % at 10 µM. Bcl-2-related protein A1 (Homo sapiens), Q16548
# Target sequence (Q16548 whole entry, looked up): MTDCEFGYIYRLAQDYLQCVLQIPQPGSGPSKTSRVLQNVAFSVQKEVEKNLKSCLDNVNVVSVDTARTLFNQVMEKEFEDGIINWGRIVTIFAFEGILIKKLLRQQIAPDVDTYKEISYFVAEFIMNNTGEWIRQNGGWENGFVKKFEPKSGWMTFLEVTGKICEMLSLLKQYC
# Bcl-2 Bim block = inhibitors of Bim-Bcl-2 binding, primary screen, biochemical, multiplexed, human Bcl-2 family | Apoptosis regulator Bcl-2 (Homo sapiens), P10415 | Bead-based flow cytometry, Bim peptide-Bcl-2 binding | inhibition, % at 10 µM | hit rate 0.06% among 190,000 | AID 950, 2007; in the data active = inhibition above about 40%
# Target sequence (P10415 whole entry, looked up): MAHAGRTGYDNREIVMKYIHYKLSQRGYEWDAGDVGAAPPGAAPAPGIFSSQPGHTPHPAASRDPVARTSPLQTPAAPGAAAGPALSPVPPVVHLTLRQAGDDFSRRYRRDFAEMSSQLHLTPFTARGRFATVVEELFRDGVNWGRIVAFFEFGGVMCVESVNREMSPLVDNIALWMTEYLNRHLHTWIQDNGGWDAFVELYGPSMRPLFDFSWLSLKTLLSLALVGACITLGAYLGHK
# Bim-Bcl-B = inhibitors of Bim-Bcl-B binding, primary screen, biochemical, multiplexed, human Bcl-2 family. Bcl-2-like protein 10 (Homo sapiens), Q9HD36. bead-based flow cytometry, Bim peptide-Bcl-B binding. inhibition, % at 10 µM. hit rate 0.073% among 190,000. AID 951, 2007
# Wee1 stabilizer = Wee1 degradation inhibitors, primary screen, cell-based, HeLa, Wee1K328M-luciferase, luminescence | Wee1-like protein kinase (Homo sapiens), P30291 | HeLa Luc-Wee1K328M stability; 100% = proteasome inhibitor MG132 effect | reporter increase, % at 5 µM | hit rate 1.2% among 220,000 | AID 1321, 2008;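 active = activation above the mean of all tested compounds plus 3 SD, set per screening run, cut at about 8.8% in these data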;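 also: cells exposed to compound for 20 h before luminescence read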
# Bcl-W Bim block = inhibitors of Bim binding to Bcl-W, primary screen, biochemical, multiplexed, bead-based flow cytometry; Bcl-2-like protein 2 (Homo sapiens), Q92843; Bim peptide-Bcl-W binding; inhibition, % at 10 µM; hit rate 0.02% among 190,000;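 also: higher means less fluorescent Bim peptide bound to Bcl-W beads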
# Target sequence (Q92843 whole entry, looked up): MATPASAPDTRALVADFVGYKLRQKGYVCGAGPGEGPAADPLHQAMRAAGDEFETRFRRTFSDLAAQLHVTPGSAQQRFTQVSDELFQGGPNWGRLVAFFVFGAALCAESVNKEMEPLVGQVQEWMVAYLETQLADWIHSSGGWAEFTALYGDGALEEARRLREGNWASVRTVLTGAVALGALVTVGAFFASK
# Bcl-XL Bim block = inhibitors of Bim-Bcl-XL binding, primary screen, biochemical, multiplexed, bead flow cytometry, human Bcl-XL. Bcl-2-like protein 1 (Homo sapiens), Q07817. Bim peptide-Bcl-XL binding, fluorescence. inhibition, % at 10 µM. hit rate 0.04% among 190,000
# Wee1 degr conf = Wee1 degradation inhibitors, confirmation, cell-based, HeLa, Wee1K328M-luciferase, luminescence, triplicate; shares compounds with Wee1 stabilizer; HeLa Luc-Wee1K328M degradation; vehicle 0%, proteasome-blocked wells 100%; activation, % at 5 µM; hit rate 4% among 1,100; AID 1410, 2008; in the data active = activation above about 8.9%
# A number is an active result; 0 = inactive; - = not tested or not shown. An excerpt weighted towards active compounds, which were near 1.4% of everything screened. Rule as the data show it, unless noted: active = inhibition above about 40%.
SMILES,Bim-Bfl-1,Bcl-2 Bim block,Bim-Bcl-B,Wee1 stabilizer,Bcl-W Bim block,Bcl-XL Bim block,Wee1 degr conf
O=C1Nc2ccc(Cl)cc2[C@@](C#CC2CC2)(C(F)(F)F)O1,0,0,0,0,0,0,-
Nc1ncnc2c1ncn2C1OC(CO)C(O)C1N (stereo not drawn),-,-,-,0,-,-,-
Cc1onc(-c2ccccc2)c1C(=O)/C=C/N(C)C,-,-,-,0,-,-,-
Cc1ccc(OCCSc2nc(N)cc(N)n2)cc1,0,0,0,11.4,0,0,0
CCCc1ccc(C(=O)NC(=O)c2ccccc2O)cc1,-,-,-,0,-,-,-
COc1ccc(/C=C(\C#N)C(=O)OCCNC(=O)c2ccncc2)cc1,0,0,0,0,0,0,-
Cc1cccc(-c2nc(CSc3nc4c(c(=O)[nH]3)CCC4)c(C)o2)c1,0,0,0,11,0,0,0
CC(C)N(Cc1ccccc1)C(=O)CSc1nccn1C,0,0,0,11.9,0,0,0
Cc1cc(Cl)c(OCCCCNC(C)(C)C)c(Br)c1,0,0,0,0,0,0,-
CCN1CC(CNCc2cn(-c3ccc(OC)cc3)nc2-c2ccccc2Cl)CC1=O (stereo not drawn),0,0,0,23.8,0,0,0
CCC(C)(C)n1nnnc1C(c1cccnc1)N1CCN(c2cccc(C(F)(F)F)c2)CC1 (stereo not drawn),0,0,0,0,0,0,-
O=C(Nc1ccc2ncccc2c1)c1cc(Cl)ccc1Cl,0,0,0,0,0,0,-
CCOCCn1c(CN2CCN(c3ccccc3)CC2)nc2c1c(=O)n(C)c(=O)n2C,-,-,-,11.3,-,-,0
C#CCOCCOCCOCCNc1nc(N2CCN(C(=O)[C@H](CCC(=O)O)n3cc(C(N)CC(C)C)nn3)CC2)nc(N2CCN(C(=O)[C@H](CCC(=O)O)n3cc(C(N)CC(C)C)nn3)CC2)n1 (stereo partly drawn),0,0,0,12,0,0,0
COCCNC(=O)Cn1cc(C(=O)c2ccco2)c2ccccc21,0,0,0,0,0,0,-
Cc1ccc(NC(=O)c2ccc([N+](=O)[O-])o2)c(C)c1,0,0,0,0,0,0,-
COC(=O)c1ccccc1NC(=O)Nc1cc(C)ccn1,0,0,0,0,0,0,-
Cc1ccc(-n2cccn2)c(CN2CCC(CO)(CCc3ccccc3)CC2)c1,0,0,0,17.9,0,0,0
O=C(NCc1ccc2c(c1)OCO2)c1cc(=O)[nH]c2ccccc12,-,-,-,0,-,-,-
CCCCn1c(N2CCC(Cc3ccccc3)CC2)nc2c1c(=O)[nH]c(=O)n2C,0,0,0,13,0,0,0
Cc1cc(-c2nn(-c3ccccc3F)cc2CN(C)CC(O)CO)c(C)s1 (stereo not drawn),0,0,0,12.9,0,0,0
CCS(=O)(=O)N1CCN(c2ccc([N+](=O)[O-])c(NCC3CCCO3)c2)CC1 (stereo not drawn),0,0,0,12,0,0,0
CC(=O)N1CC23C=CC(CC2CC12CCCCCC2)O3 (stereo not drawn),0,0,0,0,0,0,-
CCOC(=O)c1ccc2ncc(-c3ccccc3)nc2c1,0,0,0,18.2,0,0,0
COc1ccc(-c2nn(-c3ccccc3)cc2/C=N/NC(N)=S)cc1OC,0,0,0,0,0,0,-
SMILES,Bim-Bfl-1,Bcl-2 Bim block,Bim-Bcl-B,Wee1 stabilizer,Bcl-W Bim block,Bcl-XL Bim block,Wee1 degr conf
CCCC(=O)Nc1ccc2c(c1)nc(CN1CCCCC1)n2C,0,0,0,16.1,0,0,0
O=C(OCc1c(Cl)cccc1Cl)c1ccncc1,0,0,0,0,0,0,-
O=C(Nc1nnc(-c2ccccn2)o1)c1cccc(Cl)c1,0,0,0,0,0,0,-
O=C(NN1CCOCC1)c1cc(-c2ccc(Br)cc2)nc2ccccc12,0,0,0,0,0,0,-
CC(=O)NC1=NN(C(C)=O)C(c2ccc(C)cc2)S1 (stereo not drawn),0,0,0,12.0,0,0,0
O=[N+]([O-])c1ccc2[nH]c(O)c(N=NC3CS(=O)(=O)CC3O)c2c1 (stereo not drawn),-,-,-,0,-,-,-
O=c1oc2cc(Cl)ccc2n1CSc1nc2ccccc2s1,0,0,0,0,0,0,-
Fc1ccc(N/N=C/c2ccncc2)c(F)c1,0,0,0,0,0,0,-
Cc1ccccc1-n1cc(-c2ccc(Br)cc2)nc1SCC(N)=O,-,-,-,13,-,-,0
COC(=O)c1ccccc1NC(=O)CSc1nc(C)cc(C)n1,0,0,0,0,0,0,-
O=S(=O)(c1ccc(N2CCCCCC2)nc1)N1CCCC1,0,0,0,12.7,0,0,0
CC(C)CCNC(=S)Nc1ccc2nc3n(c(=O)c2c1)CCCCC3,0,0,0,11.2,0,0,0
CC1CCCCN1CC(=O)NC(=O)NCc1ccccc1 (stereo not drawn),0,0,0,17.6,0,0,0
Cc1nc(NNC(=O)c2ccc(Cl)cc2Cl)cc(-c2ccccc2)n1,0,0,0,11.0,0,0,0
O=C(c1ccccc1Cl)N1CCSCC1,-,-,-,20.1,-,-,0
Cc1ccc(S(=O)(=O)Nc2ccccn2)cc1[N+](=O)[O-],0,0,0,0,0,0,-
COc1ccc(NC(=O)c2noc3c2CCC3)cc1,0,0,0,0,0,0,-
O=C(OCC(=O)N1CCc2ccccc2C1)c1cc(=O)[nH]c2ccccc12,-,-,-,16.0,-,-,0
Cc1ccc(NC(=O)c2csc(-c3ccccc3)c2C)cc1,0,0,0,0,0,0,-
CCO[C@H]1OC(C(=O)Nc2ccccc2)=C[C@@H](c2ccc(C(F)(F)F)cc2)[C@@H]1CCCO,0,0,0,0,0,0,-
N/C(=N\OC(=O)c1ccco1)c1ccc(Br)cc1,0,0,0,15.3,0,0,0
CCCCS(=O)(=O)/C=C\C=C/S(=O)(=O)CCCC,0,0,0,18.7,0,0,12.1
O=C(O)c1cccc(-n2cccc2/C=C/[N+](=O)[O-])c1,-,-,-,0,-,-,-
COc1ccc(C(C)=O)cc1CSCCC#N,0,0,0,14.4,0,0,0
Cc1cc(C)n(-c2cccc(Cl)c2C#N)n1,-,-,-,13.0,-,-,0
CCn1c(O)c(C=Nc2ccccc2)oc1=S,0,0,0,13.7,0,0,0
CN1N=C2c3ccccc3CCC2C1c1ccc(Cl)cc1 (stereo not drawn),-,-,-,0,-,-,-
Cc1ccsc1/C=C(\C#N)C(=O)NC1CCS(=O)(=O)C1 (stereo not drawn),0,0,0,12.2,0,0,0
c1coc(-c2nc3ccccc3nc2-c2ccco2)c1,0,0,0,0,0,0,-
